This is an account of results in PubChem BioAssay.

Several values for one entry are separate records, joined by “and”; a condition that tells them apart may be missing. Equal entries are not always repeated. Activity calls are given as the source filed them.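 Rule for the calls, unless noted: active = thallium flux through the channel raised or lowered by more than 3 SD from vehicle-only wells, actives on both sides; inactive = the rest.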

Assay [1] can be described thus: P. berghei load reduction in hepatocytes – cell-based, HepG2, luciferase luminescence, HepG2 viability, primary screen (AID 624349; in the data active = parasite load remaining mostly below about 12%, no sharp cut-off; inactive = mostly above about 10%;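 note: 100% = mean of DMSO negative control wells on the same plate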). The following applies: P. berghei liver stage in HepG2, luciferase luminescence, concentration not given here; parasite load remaining: stronger effect = lower value; viability: measured here: HepG2 viability without parasites.
Assay [2] in a line: signal quenchers or enhancers, Cy5 substrate/SSB – biochemical, NIH Clinical Collection, E. coli SSB, artefact control for HCV NS3 helicase inhibitor project (AID 743268; call rule not given here). The following applies: Cy5-oligo bound E. coli SSB, fluorescence interference.
Assay [3] concerns Hepatitis C virus NS3 helicase. Kind of assay: blockers of NS3h binding to DNA – biochemical, fluorescence polarization, NIH Clinical Collection, primary screen (AID 743270; call rule not given here). The following applies: NS3 helicase binding to Cy5-dT15 DNA, stronger effect = higher value, concentration not given here.
Assay [4] addresses Single-stranded DNA-binding protein (Escherichia coli (strain K12)) (UniProt P0AGE0). Kind of assay: SSB-ssDNA binding inhibitors – biochemical, fluorescence polarization, NIH Clinical Collection, counter-screen for HCV NS3 helicase inhibitor project (AID 743271; in the data active = inhibition above about 28%). The following applies: E. coli SSB-DNA binding, stronger effect = higher value, concentration not given here.
The nature of assay [5]: compounds distorting NS3 helicase fluorescence signal – biochemical, NIH Clinical Collection, artefact control for HCV NS3 helicase inhibitor project (AID 743272; call rule not given here;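 note: HCV NS3 helicase with a Cy5 labelled single stranded DNA probe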). The following applies: fluorescence interference counterscreen, HCV NS3 helicase assay; stronger effect = lower value.
The subject of assay [6] is Neuropilin-2 / VEGF-C interaction (human). Kind of assay: small molecules blocking Neuropilin-2/VEGF-C interaction – biochemical, microplate binding format, z-score (AID 743281; call rule not given here). The following applies: microplate NRP2/VEGF-C binding assay; stronger effect = lower value.
A short description of assay [7]: modulation of C. elegans fzo-1 (AID 1259413; call rule not given here;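 note: fzo-1 mutant C. elegans worms in liquid wells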). The following applies: C. elegans fzo-1 modulator screen, mean read-out; stronger effect = higher value.
A short description of assay [8]: MELAS cybrid and Rieske KO viability enhancers – cell-based, MELAS cybrids, Rieske KO mouse fibroblasts, CellTiter-Glo, primary screen (AID 1508586;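 active = mean z-score across replicates of 1.96 or higher in either the MELAS or the Rieske mutant cell line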;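 note: z relative to plate mean and SD of compound and empty wells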). As to conditions: low glucose.
In assay [9] the test system is F380Y. In words: BK channel mutant inhibitors and activators – cell-based, U2OS BacMam, thallium flux, beta subunits, selectivity assay, profiling panel (AID 1259406).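 Note: initial slope of Thallos dye fluorescence rise after thallium is added; log ratio against the mean of 0.3% DMSO vehicle wells on the same plate.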 As to conditions: U2OS BacMam BK variants, at 30 µM.
In assay [10] the test system is F380Y/beta1. The description is as above. The following applies: U2OS BacMam BK variants, at 30 µM.
In assay [11] the test system is F380Y/beta2Delta. The assay is described as above. The following applies: U2OS BacMam BK variants, at 30 µM.
Assay [12] has as its system F380Y/beta4. The description is as above. The following applies: U2OS BacMam BK variants, at 30 µM.
Assay [13] addresses Calcium-activated potassium channel subunit alpha-1 (Homo sapiens) + Leucine-rich repeat-containing protein 26 (Homo sapiens) (UniProt Q12791+Q2I0M4). The assay is described as above. The following applies: U2OS BacMam BK variants, F380Y/Slo1WT/gamma1, at 30 µM.
Assay [14] has as its system R275C. The assay is described as above. As to conditions: U2OS BacMam BK variants, at 30 µM.
Assay [15] has as its system R275C/beta1. The assay is described as above. The following applies: U2OS BacMam BK variants, at 30 µM.
Assay [16] concerns R275C/beta2Delta. Described as above. The following applies: U2OS BacMam BK variants, at 30 µM.
Assay [17] deals with R275C/beta4. The assay is described as above. The following applies: U2OS BacMam BK variants, at 30 µM.
In assay [18] the test system is R275C/Slo1WT/beta2. Described as above. As to conditions: U2OS BacMam BK variants, at 30 µM.
Assay [19] is described as follows: viability loss with induced miR-34 in A549 – imaging, A549 dox-inducible miR-34, nuclei and caspase counts, primary screen (AID 1347080;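 active = compounds whose cell count with miR-34 switched on is under 0.7 times the count with it off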). The following applies: A549 miR-34 inducible, Hoechst nuclei count, 48 h.
The nature of assay [20]: galactose survival enhancers in mitochondrial complex I cybrids – cell-based, galactose medium, ATP luminescence, primary screen (AID 1645843;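 active = z-score of at least 1.8 in each of two replicates, scored against plate mean and spread of sample wells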;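 note: positive z means more ATP and so rescue of galactose-driven cybrid death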). The following applies: complex I mutant cybrid cells, 72 h, stronger effect = higher value.
The mark [21] stands for this setting: MELAS cybrid survival, CellTiter-Glo 48 h, stronger effect = higher value.
Where [22] appears, read: Rieske KO mouse fibroblast survival, CellTiter-Glo 72 h.
The mark [23] stands for this setting: stronger effect = lower value, cell number ratio, induced over uninduced.
[24] abbreviates: measured here: relative caspase fold change +Dox/-Dox.
[25] abbreviates: measured here: total cells with miR-34 induction, stronger effect = lower value.
The mark [26] stands for this setting: measured here: total cells without miR-34 induction.

Calcium-activated potassium channel subunit alpha-1 (Homo sapiens) + Leucine-rich repeat-containing protein 26 (Homo sapiens), sequence (Q2I0M4 whole entry, looked up, one chain of several): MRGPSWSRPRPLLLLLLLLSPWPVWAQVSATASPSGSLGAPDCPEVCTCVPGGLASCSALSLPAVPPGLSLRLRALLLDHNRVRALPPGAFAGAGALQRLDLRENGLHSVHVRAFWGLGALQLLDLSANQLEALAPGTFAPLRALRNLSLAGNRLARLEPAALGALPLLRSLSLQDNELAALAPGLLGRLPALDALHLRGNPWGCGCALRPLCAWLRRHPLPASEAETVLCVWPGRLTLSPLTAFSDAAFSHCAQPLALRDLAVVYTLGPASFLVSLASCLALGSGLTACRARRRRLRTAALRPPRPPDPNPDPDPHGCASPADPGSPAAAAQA

With `CCN(CC)C(=O)[C@]1(c2ccccc2)C[C@@H]1CN`, in assay [1], the parasite load remaining was 94.6% (inactive). Moreover, the viability in assay [1] was 71.3%. For the same compound, the fluorescence ratio is 1.07 (inactive) in assay [2] and 1.06 (inactive) in assay [5]. Besides, the values for the inhibition in assay [3] and in assay [4] were 1.98% (inactive) and -3.18% (inactive), respectively. The z-score is -0.224 (inactive) in [6], -0.406 (inactive) in [8] (setting [21]) and -0.158 in assay [8] (setting [22]). Further, the mean signal in [7] was 248 (inactive). The log fold change Tl+ flux in assay [9] is 0.0604 (inactive); in assay [10], 0.0284 (inactive); in assay [11], -0.038 (inactive); in assay [12], 0.00308 (inactive); in [13], 0.0521 (inactive); in assay [14], -0.00612 (inactive). For the same compound, the log fold change Tl+ flux in assay [15] was -0.0552 (inactive); in assay [16] it was -0.0341 (inactive); in assay [17] it was 0.0155 (inactive); in [18] it was 0.0022 (inactive).

With `CCC1=C[C@H]2CN(C1)Cc1c([nH]c3ccccc13)[C@@](C(=O)OC)(c1cc3c(cc1OC)N(C)[C@H]1[C@@](O)(C(=O)OC)[C@H](OC(C)=O)[C@]4(CC)C=CCN5CC[C@]31[C@@H]54)C2`, the parasite load remaining in [1] was 32.2% (inactive). The compound further displayed a viability in assay [1] of 76.8%. For the same compound, the fluorescence ratio in assay [2] was 0.8 (active); in [5], 0.78 (active). For the same compound, the inhibition in assay [3] is -1.98% (inactive); in [4] it was 9.91% (inactive). In addition, the z-score in [6] was 1.48 (inactive). In addition, in assay [7], the mean signal is 244 (inactive). For the same compound, the log fold change Tl+ flux in assay [9] is 0.0913 (inactive); in assay [10], 0.0236 (inactive); in [11] it was 0.0207 (inactive); in assay [12] it was 0.0427 (inactive); in assay [13], -0.0112 (inactive); in [14], -0.149 (active). Further, the log fold change Tl+ flux in assay [15] is 0.0456 (inactive); in assay [16], 0.0329 (inactive); in [17], 0.0723 (inactive); in assay [18], 0.104 (active).

On to `O=c1ncc(F)c[nH]1`, for which the parasite load remaining in assay [1] was 102% (inactive). Moreover, the viability in assay [1] is 68.9%. The fluorescence ratio in [2] was 1.06 (inactive); in assay [5] it was 1.05 (inactive). Moreover, the inhibition in [3] was 0.4% (inactive); in assay [4], -3.95% (inactive). Besides, the figures for the z-score in assay [6] and in assay [20] were -0.183 (inactive) and 0.75 (inactive), respectively. For the same compound, the mean signal in [7] is 283 (inactive). The fold change was 0.892 (inactive) in assay [19] (setting [23]) and 1.42 in assay [19] (setting [24]). Moreover, the figures for the cell count in [19] (setting [25]) and in [19] (setting [26]) were 9920 and 11100, respectively. For the same compound, the log fold change Tl+ flux in assay [9] was -0.0112 (inactive); in assay [10], 0.016 (inactive); in assay [11], 0.0227 (inactive); in assay [12], -0.00465 (inactive); in assay [13] it was 0.0169 (inactive); in [14], -0.0477 (inactive). Moreover, the log fold change Tl+ flux in assay [15] was 0.0224 (inactive); in [16] it was -0.0499 (inactive); in assay [17], 0.00687 (inactive); in assay [18], -0.000391 (inactive).

With `O=c1[nH]c2ccccc2c2ccccc12`, the fold change was 0.926 (inactive) and 0.97 (inactive) in assay [19] (setting [23]); 0.939 and 0.926 in assay [19] (setting [24]). The cell count in assay [19] (setting [25]) was 7660 and 2830; in assay [19] (setting [26]) it was 8280 and 2920. In addition, the z-score in [20] was 0.885 (inactive). The log fold change Tl+ flux in assay [9] is 0.027 (inactive); in [10], 0.0377 (inactive); in assay [11] it was 0.0285 (inactive); in assay [12] it was 0.0704 (inactive); in [13], -0.0148 (inactive); in assay [14], 0.0279 (inactive). For the same compound, the log fold change Tl+ flux is -0.057 (inactive) in assay [15], 0.0385 (inactive) in assay [16], -0.0579 (inactive) in [17] and -0.0287 (inactive) in [18].

For the compound `Nc1nc(Cl)nc2c1ncn2[C@@H]1O[C@H](CO)[C@@H](O)[C@H]1O`, the parasite load remaining in assay [1] was 214% (inactive). Moreover, in assay [1], the viability was 40.5%. In addition, the fluorescence ratio in [2] and in [5] was 1 (inactive) throughout. Further, the inhibition in assay [3] is 5.15% (inactive); in assay [4], 7.6% (inactive). For the same compound, the z-score in assay [6] is 0.198 (inactive). Further, the mean signal in [7] is 269 (inactive). Moreover, the log fold change Tl+ flux in [9] was -0.00984 (inactive); in [10] it was -0.0372 (inactive); in assay [11] it was -0.0171 (inactive); in assay [12] it was -0.000976 (inactive); in assay [13], -0.026 (inactive); in [14], 0.0386 (inactive). The log fold change Tl+ flux in assay [15] was -0.0185 (inactive); in assay [16], -0.0141 (inactive); in assay [17] it was 0.0509 (inactive); in assay [18], -0.00662 (inactive).

With `CCC(=C(c1ccccc1)c1ccc(OCCN(C)C)cc1)c1ccccc1`, the parasite load remaining in [1] is -1.78% (inactive). Also, the viability in assay [1] amounted to 31.4%. In addition, the results for the fluorescence ratio in assay [2] and in assay [5] were 1.01 (inactive) and 0.9 (inactive), respectively. For the same compound, the inhibition is 0.45% (inactive) in assay [3] and 7.15% (inactive) in assay [4]. Moreover, the fold change in assay [19] (setting [23]) was 0.958 (inactive) and 0.928 (inactive); in [19] (setting [24]) it was 2.28 and 0.707. Further, the cell count in assay [19] (setting [25]) is 4730 and 2790; in assay [19] (setting [26]), 4930 and 3010. In addition, the z-score in [8] (setting [21]) was 5.74 (active); in assay [8] (setting [22]), 11.9; in assay [20] it was -0.495 (inactive). Also, the log fold change Tl+ flux in assay [9] is -0.00968 (inactive); in [10] it was -0.0043 (inactive); in [11], -0.0174 (inactive); in assay [12], -0.00798 (inactive); in [13], -0.0114 (inactive); in assay [14], -0.00676 (inactive). Further, the log fold change Tl+ flux in [15] was -0.0153 (inactive); in assay [16], -0.0428 (inactive); in assay [17], 0.00537 (inactive); in assay [18], 0.0353 (inactive).

On to `O=c1c(O[C@@H]2O[C@H](CO)[C@H](O)[C@H](O)[C@H]2O)c(-c2ccc(O)c(O)c2)oc2cc(O)cc(O)c12`, for which the parasite load remaining in assay [1] is 108% (inactive). In assay [1], this compound displayed a viability of 61.9%. For the same compound, the fluorescence ratio was 0.94 (inactive) in assay [2] and 1 (inactive) in assay [5]. Also, the inhibition in assay [3] is 1.98% (inactive); in assay [4], 15.3% (inactive). For the same compound, in assay [6], the z-score was -0.00792 (inactive). In [7], the mean signal is 249 (inactive). The log fold change Tl+ flux is -0.00852 (inactive) in assay [9]; -0.00723 (inactive) in assay [10]; -0.0335 (inactive) in [11]; -0.027 (inactive) in assay [12]; -0.0251 (inactive) in assay [13]; -0.00833 (inactive) in assay [14]. The log fold change Tl+ flux was -0.0329 (inactive) in assay [15], 0.0189 (inactive) in [16], 0.0212 (inactive) in assay [17] and -0.0201 (inactive) in assay [18].
